mHTT CaM bind = mutant huntingtin-calmodulin interaction inhibitors – biochemical, AlphaScreen, primary screen; AlphaScreen His-mHTT/GST-CaM binding, luminescence; inhibition, % at 15 µM; hit rate 3.6% among 190,000; AID 1671202, 2021;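 also: 0% = both proteins with DMSO and 100% = one protein alone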
Pf apPOL inh = Pf-apPOL inhibitors, biochemical, fluorescence; hit rate 0.25% among 210,000; inhibition, % at 10 µM; Plasmodium falciparum apicoplast DNA polymerase (apPOL); Recombinant Pf-apPOL, molecular beacon fluorescence, 1.5 h
* hit, by the source's call; · = no result given; ! = not active in a repeat. The list is not random: actives were taken first. Their share in the collection is about 3.6%. Rule as the data show it: active = inhibition above about 50%; inactive = the rest.

SMILES	mHTT CaM bind	Pf apPOL inh
O=C(c1cccnc1)N1CCC(n2c(-c3ccoc3)nc3cccnc32)C1 (stereo not drawn)	2.6	2.4
C[C@@H](c1ccccc1)N1C[C@H](COCc2ccccc2)Oc2cc(N3CC[C@H](O)C3)ccc2S1(=O)=O	48.1	-8.1
O=C(/C=C/c1ccco1)c1ccc(NC(=O)c2ccco2)cc1	92.6*	-2.5
O=C(CSc1cn(Cc2ccc(F)cc2)c2ccccc12)N1CCCC1	21.0	-1.8
O=c1[nH]c2ccccc2n1CCCSc1cccs1	4.7	-1.2
Cc1onc(-c2ccccc2)c1C(=O)NC1CCCCC1	-1.7	-4.5
Cc1cccc(C(=O)N2N=C(c3ccc(Br)cc3)CC2(O)C(F)(F)F)c1 (stereo not drawn)	97.0*	0.9
CCC(=O)Nc1c(-c2ccc(F)c(F)c2)n[nH]c1CC	7.3	-1.6
COc1ccc(C2C(C#N)=C(N)OC3=C2C(=O)c2ccccc2C3=O)cc1Br (stereo not drawn)	26.1	-2.5
CC(=O)N1c2ccc(S(=O)(=O)N3CC(C)CC(C)C3)cc2CC1C (stereo not drawn)	7.0	-3.1
COCC(=O)Nc1ccc(Nc2ccccc2)cc1	46.7	-12.6
Cc1sc(NC(=O)c2ccco2)c(C(c2cccnc2)N2CCN(c3ccccn3)CC2)c1C (stereo not drawn)	100.0*	-6.0
COc1ccc2oc(=Nc3ccccc3F)c(C(=O)NC(C)=O)cc2c1	4.0	92.1*
Cc1cccc(C2=N[C@@H](Cc3ccccc3)CO2)c1	81.0*	-10.6
O=C1CCCC(=O)N1c1ccc(N2CCN(c3cccc(C(F)(F)F)c3)CC2)c([N+](=O)[O-])c1	13.0	-17.3
CCn1cc2c3c(cccc31)CN(C(C)=O)CC2	4.7	-2.9
CCCCC(CC)C(=O)N1CC(C)OC(C)C1 (stereo not drawn)	-4.0	·
COc1ccccc1C(=O)Nc1cc(-c2nc3ccccc3s2)ccc1C	-4.3	-6.2
Cc1ccc(C(=O)Nc2c3c(nn2-c2ccc(C)cc2C)CSC3)cc1	32.0	-7.7
CCCn1cnnc1C1CCCN(C(=O)c2ccccc2OC)C1 (stereo not drawn)	-6.2	2.7
COc1ccc(C(=O)Nc2nnc(C3CC(=O)N(c4ccc(F)cc4)C3)o2)cc1OC (stereo not drawn)	54.2*	-6.9
CC1(C)CC(=O)C2=C(C1)NC1=C(C(=O)c3ccccc31)C2c1cc([N+](=O)[O-])ccc1O (stereo not drawn)	63.0*	4.2
Cc1cccc(CNC(=O)c2nn(C)c3c2CN(C(=O)COc2cccc(C)c2)CC3)c1	75.6*	-5.4
Cc1ccc(NC(=O)c2cc(S(=O)(=O)NC3CCCCC3)ccc2F)cc1Cl	5.0	-7.8
COc1ccc(C=CC(=O)N2CCc3cc(OC)c(OC)cc3C2COc2ccc3c(C)cc(=O)oc3c2)cc1OC (stereo not drawn)	69.2*	-0.8
SMILES	mHTT CaM bind	Pf apPOL inh
CC1(C(=O)NCc2ccc(F)cc2)CCCN(S(=O)(=O)c2ccc3c(c2)CCCC3)C1 (stereo not drawn)	64.9*	-6.5
Cc1ccc(S(=O)(=O)C2(C(=O)N3CCN(c4ccccc4Cl)CC3)CC2)cc1	19.0	-6.1
C#CCNC(=O)C1CC(=O)N(c2ccccc2)C1 (stereo not drawn)	-3.2	-3.8
Cc1ccc(Cl)cc1N1CCN(C(=O)Cc2c(C(=O)O)[nH]c3ccc(Cl)cc23)CC1	98.0*	-0.1
COc1cccc(NC(=O)CN2CCN(C3c4ccccc4-c4ccccc43)CC2)c1	25.0	0.4
CCN(CC)c1ccc(NC(=O)CCS(=O)(=O)c2cccc3nsnc23)c(C)c1	17.0	-2.2
Cc1ccc2n1CCN(C(=O)Nc1cccc(C(F)(F)F)c1)C2C(C)C (stereo not drawn)	74.0*	-2.6
O=C(CSCc1ccccc1)N1CCN(c2ccc(-c3cccs3)nn2)CC1	7.6	-20.9
O=C1CC(c2ccccc2)CC2=C1C(c1cccs1)Nc1ccc3ncccc3c12 (stereo not drawn)	-5.0	4.2
CC(C)c1nnc(NC(=O)CC(C)(C)C)s1	-6.5	·
C=CCNC(=O)c1oc2ccc(S(=O)(=O)N3CCCCCC3)cc2c1C	-6.0	-10.0
COc1cc(-c2nc(C=Nc3cccc(C(=O)O)c3)c(O)o2)cc(OC)c1OC	6.0	-4.5
Cc1cccc(NC(=O)c2cccs2)n1	·	-0.2
c1ccc(Nc2nc(N3CCCC3)nc(N3CCNCC3)n2)cc1	10.2	-10.7
COc1cccc(N2C(=O)NC3CC2(C)Oc2ccc(Cl)cc23)c1 (stereo not drawn)	31.0	15.1
CC(=O)Nc1ccc(S(=O)(=O)Nc2ccc(Nc3ccccc3)cc2)cc1	83.2*	0.8
Cc1cc(C)cc(N2CC(C(=O)N(C)Cc3ccccc3)CC2=O)c1 (stereo not drawn)	3.6	-2.9
COc1ccc(Cl)cc1S(=O)(=O)N1CCCC(C)(C(=O)NCc2ccccc2)C1 (stereo not drawn)	95.2*	-1.5
Cc1ccc(C(=O)N2CCC(CC(=O)N3CCCC3)CC2)cc1	-0.5	0.4
Cc1ccc(C2C3CN(Cc4ccccc4)CC=C3C(C(=O)O)=C(N)C2(C#N)C#N)o1 (stereo not drawn)	52.0*	1.2
COc1cccc(CN2CCc3nc(Nc4ccc5c(c4)OCO5)ncc3C2)c1OC	21.4	4.3
Cc1scc2nc(C(=O)NCc3cccc(F)c3)nc(N3CCCC3)c12	64.8*	-9.3
CC(O)CNc1c([N+](=O)[O-])c(=O)n(C)c2ccccc12 (stereo not drawn)	-0.8	70.1*
CC(C)(C)c1ccc(-c2nnc(SCc3ccc(OC(F)(F)F)cc3)o2)cc1	·	-2.2
COCCN=C1Nc2ccccc2NC12CCCN(C(=O)c1ccccc1Cl)C2 (stereo not drawn)	13.2	-0.7
SMILES	mHTT CaM bind	Pf apPOL inh
CCCC(=O)Nc1nnc(C2CC(=O)N(c3ccc(Cl)cc3)C2)o1 (stereo not drawn)	9.5	-3.6
Cc1ccc(-n2c(=O)[nH]c3c(sc4nc(C)cc(C)c43)c2=O)cc1	·	2.4
COc1cc(C2C(C#N)=C(N)Oc3n[nH]c(-c4cccs4)c32)cc(OC)c1O (stereo not drawn)	19.0	6.9
CC1CCN(Cc2cc([N+](=O)[O-])c(O)c3ncccc23)CC1	100.0*	-88.8
Cc1ccc(NC(=O)N2CCC(n3cnc4c(Cl)cccc4c3=O)CC2)cc1C	9.5	5.3
CCN1C(=O)C(=Cc2ccc(O)c(OC)c2)SC1=S	38.8	-25.8
Cc1nc(C2CC2)nc(N2CCN(C(=O)C3CC3)CC2)c1Cc1ccccc1F	16.1	-4.4
Cc1cccc(NC(c2cccc(Cl)c2)c2ccc3cccnc3c2O)n1 (stereo not drawn)	98.0*	-1.5
COc1ccc(C)cc1C(=O)C1CC(C(=O)O)C(C)(C)C1C (stereo not drawn)	3.6	58.7*
Cc1ccc2c(c1)-c1c(ssc1=S)C(C)(C)N2C	92.6*	·
Cc1nc2c(C(=O)NC3CCCCC3C)cnn2c(C)c1Cc1cccc(Cl)c1 (stereo not drawn)	71.0*	-10.1
COc1ccc(CNC(=O)c2nnn(-c3ccc(OC(F)(F)F)cc3)c2N)cc1	0.0	-0.3
Cc1cc(Cl)ccc1N1CCN(C(=O)COc2ccc(Cl)cc2)C(C)C1=O (stereo not drawn)	31.5	4.6
CCc1ccc(OCCCC(=O)Nc2ccc(OC)cc2[N+](=O)[O-])cc1	28.3	-4.3
COc1ccccc1CN1CCc2nc(Nc3ccc4c(c3)OCO4)ncc2C1	51.0*	-0.5
